Data on 40 molecules can be found in PubChem BioAssay AID2162 (National Center for Advancing Translational Sciences (NCATS), 2009).

Inconclusive results are not listed. Unmarked numbers belong to inactive results. Activity calls are given as the source filed them. Calls come from the whole dose curve; as a rule, active = well fitted inhibition curve with a large enough effect; inconclusive = small, poorly fitted or top-dose-only effect; inactive = flat fitted curve, though single readings scatter.

Chain of Polyunsaturated fatty acid lipoxygenase ALOX12 (Homo sapiens) (P18054 whole entry, looked up): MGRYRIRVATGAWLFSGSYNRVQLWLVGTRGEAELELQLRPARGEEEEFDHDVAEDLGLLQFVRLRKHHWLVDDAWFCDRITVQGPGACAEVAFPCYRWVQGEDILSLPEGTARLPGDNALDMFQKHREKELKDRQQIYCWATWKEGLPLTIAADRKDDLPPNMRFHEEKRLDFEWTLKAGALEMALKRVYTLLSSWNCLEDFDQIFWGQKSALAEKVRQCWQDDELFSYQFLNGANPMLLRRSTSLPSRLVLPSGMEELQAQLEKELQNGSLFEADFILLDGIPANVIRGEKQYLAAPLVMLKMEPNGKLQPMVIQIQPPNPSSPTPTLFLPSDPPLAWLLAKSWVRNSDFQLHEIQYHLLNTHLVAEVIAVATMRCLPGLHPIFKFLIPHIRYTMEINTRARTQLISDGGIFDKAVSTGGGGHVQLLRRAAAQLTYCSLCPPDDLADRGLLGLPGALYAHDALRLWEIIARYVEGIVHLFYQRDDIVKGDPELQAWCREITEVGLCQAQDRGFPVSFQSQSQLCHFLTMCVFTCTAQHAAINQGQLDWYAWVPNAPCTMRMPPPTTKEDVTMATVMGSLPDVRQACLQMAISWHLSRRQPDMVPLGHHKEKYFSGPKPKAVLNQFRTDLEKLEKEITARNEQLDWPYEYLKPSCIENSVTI

The assay deals with Polyunsaturated fatty acid lipoxygenase ALOX12 (Homo sapiens) (UniProt P18054). Briefly: Confirmation qHTS Assay for Inhibitors of 12-hLO (12-human lipoxygenase). Conditions: purified 12-hLO, xylenol orange absorbance; activity change, negative = inhibition: stronger effect = lower value. From the text:
Assay Provider: Holman, T.R., University of California, Santa Cruz Screening Center PI: Austin, Christopher P. Screening Center: NIH Chemical Genomics Center Human lipoxygenase 12hLO is a member of the closely related lipoxygenase family of enzymes which catalyze the site-specific oxidation of arachidonic acid to various hormone precursor molecules and as such is a candidate for drug development in a variety of disease areas, such as cancer and inflammation. Inhibition of 12hLO activity was screened by utilizing arachidonic acid as a substrate. The extent of hydroperoxide product formation was measured by a secondary chromogenic reaction in which xylenol orange (XO, Sigma-Aldrich, cat. number 39,818-7) reacts with the ferric ions produced from the reaction between the hydroperoxide and ferrous ions. The Fe(III)-XO complex is characterized with red-shifted absorbance at 560 nm. A purified preparation of human 12hLO was supplied by Professor Ted Holman, University of California, Santa Cruz. This assay includes some confirmation and follow-up compounds for related primary screening assay AID 1452.
Assay Protocol: Buffer: 25 mM Hepes pH 7.0, 0.01% Triton X-100. Reagents/Controls: Buffer in columns 3 and 4 as negative control (no enzyme). Substrate solution: 40 uM arachidonic acid (Sigma-Aldrich, St. Louis, MO) final concentration dispensed throughout the plate. Enzyme: 150 nM 12hLO final concentration in columns 1, 2, 5-48. Column 1 is neutral (100% activity). Column 2 contained pin-transferred titration of NDGA (nordihidroguaiaretic acid, Sigma-Aldrich, N 5023, top concentration 20 mM in DMSO, then 1:3 dilution in duplicate). (Dilution factor: 23 nL into 4 uL.) Chromogenic detection reagent (divalent iron/xylenol orange, Fe-XO): 200 uM xylenol orange plus 300 uM ferrous ammonium sulfate prepared freshly in 50 mM sulfuric acid. Assay Steps: Three uL of enzyme were dispensed to 1536-well Greiner black clear bottom plates. Compounds and controls (23 nL) were transferred via Kalypsys PinTool. The plates were incubated for 15 min at room temperature, and then 1 uL of substrate solution was added to start the reaction. After room temperature incubation for 30 minutes, 4 uL of Fe-XO solution was added to each well and the plates were incubated for 30 min. The absorbance at 405 and 573 nm were measured using ViewLux (Perkin-Elmer) High-throughput CCD imager and absorbance protocol settings. The 573-to-405 absorbance ratio was used to compute reaction progress.
In the case of `CNc1oc(-c2cccc3ccccc23)nc1C#N`, the Potency is 4.47 µM (active).
Still for that read-out and setting: the result for `CCC(=O)NC(c1cccs1)c1ccc2cccnc2c1O` (stereo not given) reads 17.8 µM (active); that for `CCC(=O)NC(c1ccco1)c1cc(Cl)c2cccnc2c1O` (stereo not given), 5.01 µM (active).
Take `O=C(OCC#CCSc1nnc(-c2cccc3ccccc23)o1)c1cccc2[nH]ccc12`: the activity change, negative = inhibition was -10.7%.
For `N#Cc1nc(-c2ccc(OCc3ccc(Cl)cc3)cc2)oc1N1CCC(C(N)=O)CC1`, the activity change, negative = inhibition was -12.9%.
With `CCC(=O)NC(c1cccs1)c1cc([N+](=O)[O-])c2cccnc2c1O` (stereo not given), the Potency is 7.94 µM (active).
With `CCC(=O)NC(c1ccc(C)cc1)c1cc([N+](=O)[O-])c2cccnc2c1O` (stereo not given), the Potency is 28.2 µM (active).
Consider `CCCCn1c(NC(C)=O)c(C#N)c2nc3ccccc3nc21`, for which the activity change, negative = inhibition is -16%.
`CCC(=O)NC(c1ccc(C)cc1)c1ccc2cccnc2c1O` (stereo not given): the Potency was 31.6 µM (active).
The same measure, in the same setting: under `CCC(=O)NC(c1ccc(C)s1)c1cc(Cl)c2cccnc2c1O` (stereo not given) stands 39.8 µM (active).
`CC(=O)[C@@H]1[C@@H]2C(=O)N(Cc3ccccc3)C(=O)[C@@H]2C2c3ccccc3C=CN21` (stereo not given in full): the activity change, negative = inhibition was -19.1%.
As to `O=C(Nc1nnc(-c2ccccc2)o1)c1ccc(Cl)cc1`, the Potency was 4.47 µM (active).
On to `O=C(OCC#CCSc1nnc(-c2cccc3ccccc23)o1)c1cc2ccccc2o1`, for which the activity change, negative = inhibition is -10.1%.
Turning to `CN(C)c1oc(-c2ccc(OCc3ccccc3)cc2)nc1C#N`, the activity change, negative = inhibition is -20.4%.
Turning to `COC(=O)c1ccc(C(=S)N2CCOCC2)cc1`, the activity change, negative = inhibition was -15.6%.
In the case of `CN(C)c1ccc(C(=O)OCC#CCSc2nnc(-c3cccc4ccccc34)o2)cc1`, the activity change, negative = inhibition was -12.9%.
Take `O=C(Nc1nc2n(n1)C(c1ccccc1)CC(c1ccc(Cl)cc1)N2)c1ccco1` (stereo not given): the Potency is 14.1 µM (active).
`CC(=O)N1CCN(c2ccc(NCc3cccs3)cc2)CC1`: the Potency was 44.7 µM (active).
For `O=C(C1=C(O)C(=O)N(Cc2ccco2)C1c1cccnc1)c1cc2ccccc2o1` (stereo not given), the activity change, negative = inhibition is -19%.
Regarding `CCC(=O)NC(c1ccc(F)cc1)c1cc(Cl)c2cccnc2c1O` (stereo not given), the Potency was 15.8 µM (active).
Turning to `COc1ccc(OC)c(NC(=O)NC2(C(F)(F)F)Oc3ccccc3O2)c1`, the activity change, negative = inhibition was -12.7%.
Turning to `Cc1noc(C)c1-c1nc(N(C)Cc2ccco2)c2ccccc2n1`, the activity change, negative = inhibition is -12.2%.
Turning to `CCCC(=O)NC(c1ccco1)c1cc(Cl)c2cccnc2c1O` (stereo not given), the Potency was 2.82 µM (active).
Consider `CC(=O)N1CCN(c2ccc(NCc3ccc(C)cc3)cc2)CC1`, for which the Potency is 22.4 µM (active).
For `O=C(NCC#CCSc1nnc(-c2cccc3ccccc23)o1)c1cccs1`, the activity change, negative = inhibition was -3.59%.
As to `Clc1ccc(-c2nnc(C3CCCCC3)o2)cc1`, the activity change, negative = inhibition was -9.47%.
For the molecule `O=C(Nc1nnc(-c2ccco2)s1)C1CCCCC1`, the activity change, negative = inhibition is -5.47%.
Take `CC(=O)N1CCN(c2ccc(NCc3ccc(F)cc3)cc2)CC1`: the Potency was 31.6 µM (active).
Take `O=C(OCC#CCSc1nnc(-c2cccc3ccccc23)o1)c1ccc(Cl)cc1`: the activity change, negative = inhibition is -7.17%.
On to `CC(=O)NCCNc1ncncc1-c1ccc(N(C)C)cc1`, for which the activity change, negative = inhibition was -13.5%.
Take `OCC#CCSc1nnc(-c2cccc3ccccc23)o1`: the activity change, negative = inhibition is -15.8%.
Consider `CCOC(=O)c1c(NC(=O)CN2CCOCC2)sc2c1CCCC2`, for which the activity change, negative = inhibition was -5.92%.
With `O=C1C2C3CCCC3=C3CCCC3C2C(=O)N1c1cccc(Cl)c1` (stereo not given), the activity change, negative = inhibition was -9.6%.
Still for that read-out and setting: the result for `O=C(OCC#CCSc1nnc(-c2cccc3ccccc23)s1)c1cccs1` reads -23.7%; that for `CN(C)CCC(=O)c1ccc(Cl)cc1`, -17.8%; that for `CCC(=O)N(Cc1cc(=O)[nH]c2ccccc12)C1CCCCC1`, 3.25%.
For the molecule `Oc1ccc2ccccc2c1CNc1cnc2ccccc2c1`, the Potency was 5.01 µM (active).
Regarding `Oc1ccc(CNc2ccccc2)c2cccnc12`, the Potency was 11.2 µM (active).
In the case of `COc1ccc(C(C[N+](=O)[O-])c2c(-c3ccccc3)cc3ccccn23)c(OC)c1` (stereo not given), the activity change, negative = inhibition is -14.8%.
Same read-out and setting: the result for `COc1ccccc1C(=O)OCC#CCSc1nnc(-c2cccc3ccccc23)o1` reads -4.87%.
